This note sets out measurements from PubChem BioAssay AID1851 (National Center for Advancing Translational Sciences (NCATS), 2009).

Several values for one entry are separate records, joined by “and”; a condition that tells them apart may be missing. Equal values may be shown once. Screen size: about 16,000 compounds; about 5,100 (32%) were called active. Another 25% or so got no clear call; they are omitted. The list shows a part of the results. Unmarked numbers belong to inactive results. Calls come from the whole dose curve; as a rule, active = well fitted curve in the direction sought with a large enough effect; inconclusive = small, poorly fitted or top-dose-only effect, or effect the other way; inactive = no such curve, though single readings can be large or run the other way.
% is set by controls: 0 for no effect and ±100 for the full control effect.

The target of this assay is Cytochrome P450 3A4 (Homo sapiens) (UniProt P08684). Kind of assay: Cytochrome panel assay with activity outcomes. To be noted: recombinant CYP, pro-luciferin dealkylation, luminescence, p450-cyp3a4; series mostly up to 57.1 µM; activity, negative = inhibition: at the top concentration.
Sequence of Cytochrome P450 3A4 (Homo sapiens) (P08684 whole entry, looked up): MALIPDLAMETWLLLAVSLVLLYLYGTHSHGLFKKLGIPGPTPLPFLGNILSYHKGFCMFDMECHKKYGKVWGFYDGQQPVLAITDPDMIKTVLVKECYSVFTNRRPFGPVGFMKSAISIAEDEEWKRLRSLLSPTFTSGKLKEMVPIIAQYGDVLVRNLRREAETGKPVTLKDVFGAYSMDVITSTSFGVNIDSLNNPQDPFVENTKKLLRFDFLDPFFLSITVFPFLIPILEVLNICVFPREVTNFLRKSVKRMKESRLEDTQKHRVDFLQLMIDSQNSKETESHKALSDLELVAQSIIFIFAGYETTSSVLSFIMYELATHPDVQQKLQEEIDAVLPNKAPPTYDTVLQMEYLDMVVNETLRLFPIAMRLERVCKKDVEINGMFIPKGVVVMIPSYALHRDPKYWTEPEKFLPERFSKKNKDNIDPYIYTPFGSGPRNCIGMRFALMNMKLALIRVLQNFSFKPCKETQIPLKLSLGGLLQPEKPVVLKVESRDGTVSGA
`O=C(O)c1ccccc1Nc1ccccc1`: the “activity, negative = inhibition” value is 10.2%.

On to `O=C(O)[C@@H]1[C@@H](C(=O)O)[C@]23C[C@@]2(C(=O)O)[C@]2(C(=O)O)CCC3=C3CCCC312`, for which the activity, negative = inhibition was 7.71% [at 11.4 µM].

For the compound `C/C(=N\OC(=O)c1cccc(C)c1)c1sc(-c2ccccc2)nc1C`, the “activity, negative = inhibition” value was -24.5%.

On to `CN(C)S(=O)(=O)c1ccc(NC(=O)c2cc(F)c(F)cc2Cl)cc1`, for which the “activity, negative = inhibition” value was 14.8%.

As to `CCN1C(=O)[C@H]2[C@H]3[C@H](O)[C@H](O)C/C(=N/O[C@@H](C)c4cc(-c5c(C)cc(C)cc5C)no4)[C@@H]3CC[C@@H]2C1=O`, the AC50 was 3.98 µM (active).

On to `CCn1c(SCC(=O)c2ccc(OC)cc2)nnc1C1CC1`, for which the AC50 was 22.4 µM (active).

As to `COc1cnc(-c2ccccn2)nc1Oc1ccc(Cl)c2ccccc12`, the AC50 was 14.1 µM (active).

For `Cc1nc2cccc([N+](=O)[O-])c2n1CCCN(C)C`, the activity, negative = inhibition was -0.756% [at 11.4 µM].

As to `Cc1ccc(NC(=O)C(C)N2C(=O)C3C4CC(C(Br)C4Br)C3C2=O)cc1` (stereo unspecified), the AC50 is 5.62 µM (active).

`COc1cc(/C=C2/C(=N)N3C=CSC3=NC2=O)ccc1OCCCOc1ccccc1C`: the AC50 was 15.8 µM (active).

Regarding `Cc1ccc2nc(SCC(=O)NCc3cccs3)c(C#N)cc2c1`, the activity, negative = inhibition was -9.74% [at 2.29 µM].

With `CC[C@@H](Nc1ncnc2nc[nH]c12)C(=O)O`, the “activity, negative = inhibition” value is -5.2% [at 11.4 µM].

For the compound `COc1cccc(C2=CC(c3ccccc3)n3nnnc3N2)c1` (stereo unspecified), the “activity, negative = inhibition” value was -0.453%.

Turning to `CC(C)NC(=O)CC(=O)N/N=C/c1ccc(Br)cc1`, the “activity, negative = inhibition” value is -3.05%.

Turning to `Cc1cccc(N2CCN(c3ccc(NC(=O)/C=C(/C(=O)O)c4ccccc4)cc3)CC2)c1`, the activity, negative = inhibition was 0.321% [at 2.29 µM].

Take `CC(C)(CN)CN`: the activity, negative = inhibition is -13.3% [at 11.4 µM].

Take `O=C(Cn1c(-c2cscn2)nc2ccccc21)Nc1cc(F)ccc1F`: the AC50 was 14.1 µM (active).

With `COc1ccc(S(=O)(=O)NCc2ccc(C(=O)N3CCN(c4ccccn4)CC3)cc2)cc1`, the AC50 is 15.8 µM (active).

In the case of `Cc1c(C)n(C)c2ccc(C(=O)Nc3cccc4ccccc34)cc12`, the AC50 was 14.1 µM (active).

As for `Brc1ccc(/C=C/C=N/Nc2nc3ccccc3s2)cc1`, the “activity, negative = inhibition” value was 6.56%.

Turning to `O=C(Nc1ccccc1)N(Cc1ccccc1)CC(O)C(F)(F)F` (stereo unspecified), the “activity, negative = inhibition” value was -16%.

As to `O=C(NOC(=O)c1cc(Br)ccc1Cl)c1cccs1`, the AC50 entry was “inactive”.

Take `COc1ccc(C2N=C(N)N=C(N)N2c2ccccc2OC)cc1OC` (stereo unspecified): the activity, negative = inhibition was -8.43% [at 2.29 µM].

`CCCCN(CC)S(=O)(=O)c1ccc(C(=O)Nc2nnc(CSC)o2)cc1`: the activity, negative = inhibition was 2.56% [at 11.4 µM].

Take `CCc1c2c(nc3ccc(OC)cc13)COC2`: the AC50 was 15.8 µM (active).

As to `COc1ccc2c(c1)C(=NN)c1cc(OC)ccc1-2`, the concentration at half-maximal activity (AC50) was 20 µM (active).

Take `CCNC(=O)C1CC(=O)OC12CCCCC2` (stereo unspecified): the “activity, negative = inhibition” value is -5.12%.

For `O=C(O)CSc1cc(C(F)(F)F)nc(-c2ccccn2)n1`, the “activity, negative = inhibition” value is -5.8%.

In the case of `COc1cc(/C=N/NC(=O)c2cccc([N+](=O)[O-])c2)ccc1OCc1ccc(C)cc1`, the concentration at half-maximal activity (AC50) is 1.41 µM (active).

Take `Cc1cccc(CNc2nc(-c3ccc4c(c3)OCO4)nc3ccccc23)c1`: the AC50 is 0.398 µM (active).

For the compound `O=C(CCc1nc(-c2ccccc2)no1)NCCc1ccccc1`, the “activity, negative = inhibition” value is -16.7%.

In the case of `CCOC(=O)NNC1CC(=O)N(c2ccc(OC)cc2)C1=O` (stereo unspecified), the “activity, negative = inhibition” value was -9.66%.

With `Clc1ccc(Cl)c(OCc2cc(-c3ccccc3Cl)on2)c1`, the “activity, negative = inhibition” value is 10.7%.

As to `COc1ccc(-c2cc3ccccc3n2CC(O)CNCCO)cc1` (stereo unspecified), the AC50 was 15.8 µM (active).

As to `COC(=O)c1sccc1NC(=O)c1cc(-c2ccc(C)cc2C)nc2ccccc12`, the AC50 is 7.08 µM (active).

`Cn1cccc1C(=O)N1CCC[C@@]2(CCN(Cc3nccs3)C2)C1`: the AC50 is 15.8 µM (active).

As for `COc1ccc(CC(=O)NCc2ccccn2)cc1OC`, the “activity, negative = inhibition” value is -4.2% [at 2.29 µM].

As to `CCOc1nc(NC(C)C)nc(NC(C)C)n1`, the “activity, negative = inhibition” value is -2.02%.

Turning to `O=C(Nc1cccnc1)c1ccc(COc2cc(Cl)ccc2Cl)o1`, the AC50 was 4.47 µM (active).

For `Cc1ccc(CNC(=O)C2CC(c3ccccc3[N+](=O)[O-])=NO2)cc1` (stereo unspecified), the activity, negative = inhibition was -29.5% [at 2.29 µM].

Take `Cc1ccc(SCCCn2cnc3ccccc3c2=O)cc1`: the AC50 was 11.2 µM (active).

On to `CN(C)c1ccc(-c2cc(NCc3ccccc3)ncn2)cc1`, for which the AC50 is 15.8 µM (active).

Regarding `C[C@@]1(C(NC(=O)Cc2ccc(C(F)(F)F)cc2)c2ccc(-c3ccccc3)cc2)C[C@H]1C1CCCCC1` (stereo partly specified), the “activity, negative = inhibition” value was -18.1%.

On to `CN(C)c1ccc(-c2nc(NCc3cccnc3)c3ccccc3n2)cc1`, for which the AC50 is 2 µM (active).

As for `Cc1ccc(S(=O)(=O)N(CCCN2CCCC2=O)Cc2cc3c(C)ccc(C)c3[nH]c2=O)cc1`, the AC50 is 1.12 µM (active).

For the compound `OC(c1ccccc1)(c1ccc(F)cc1)C(c1ccccc1)N1CCOCC1` (stereo unspecified), the AC50 is 3.98 µM (active).

For the compound `Cc1ccc(C(C(=O)NC2CCCCC2)N(CC2CCCO2)C(=O)CNC(=O)c2cccs2)cc1` (stereo unspecified), the AC50 was 4.47 µM (active).

In the case of `O=C(O)Cc1ccc2c(c1)N(S(=O)(=O)c1cccc(C(F)(F)F)c1)CC(C(=O)O)O2` (stereo unspecified), the “activity, negative = inhibition” value is -7.46% [at 2.29 µM].

`Cc1[nH]c2ccccc2c1/C=C/c1cc[n+](C)cc1`: the “activity, negative = inhibition” value is -9.6%.

In the case of `CN1CCN(CN2C(=O)C3C4C=CC(C3C2=O)C2C3C(=O)N(CN5CCN(C)CC5)C(=O)C3C42)CC1` (stereo unspecified), the activity, negative = inhibition is -12.9% [at 11.4 µM].

For the compound `O=C(O)c1ccccc1C(=O)NNc1ccc(F)cc1`, the half-maximal activity concentration (AC50) is 11.2 µM (active).

Consider `Cn1c(=S)c2[nH]c(SCCCc3ccccc3)nc2n(C)c1=O`, for which the activity, negative = inhibition is -26.2% [at 11.4 µM].

As for `O=C(NC1CCCC1)c1cccnc1N1CCCCCC1`, the AC50 is 14.1 µM (active).

`CCc1sc(-c2c(C#N)c(N)nc3c2CCCCCC3)cc1[N+](=O)[O-]`: the activity, negative = inhibition is -20.1% [at 2.29 µM].

On to `CC(=O)CC(=O)Nc1ccc2ccccc2c1`, for which the activity, negative = inhibition was -28.5% [at 11.4 µM].

Regarding `CC1(C)OC[C@@H]2O[C@H](n3cnc4c(N)nc(Cl)nc43)[C@@H](OS(C)(=O)=O)[C@@H]2O1`, the “activity, negative = inhibition” value was -4.98% [at 11.4 µM].

With `COCCN1CN=C(Nc2nc3ccccc3s2)NC1`, the “activity, negative = inhibition” value is -29.2%.

On to `C/C(=C\c1ccc(Cl)cc1)C(C)(C)C(=O)O`, for which the activity, negative = inhibition is -11.2% [at 11.4 µM].

`c1ccc2sc(N3CCN(Cc4ccc5c(c4)OCO5)CC3)nc2c1`: the AC50 was 0.631 µM (active).

As to `Cc1ccc(-n2c3c(c(=O)[nH]c2=O)C(NS(=O)(=O)c2ccc(C)cc2)(C(F)(F)F)C(=O)N3)cc1` (stereo unspecified), the “activity, negative = inhibition” value was -13.8%.

With `N=C(C[C@@H](O)COc1ccccc1-c1ccccc1)N1CCCCC1`, the “activity, negative = inhibition” value was -25.3%.

For the compound `COc1ccccc1CCn1c(=O)c(-c2cccc(F)c2)nc2cncnc21`, the AC50 was 3.16 µM (active).

With `COCn1c2ccccc2c2nnc(C(C)=O)nc21`, the activity, negative = inhibition is 7.63% [at 11.4 µM] and -20.9% [at 11.4 µM].

On to `Cn1c(-c2sc(=S)n(-c3ccccc3)c2N)nc2ccccc21`, for which the AC50 is 4.47 µM (active).

On to `O=C(NCCCN1CCCCCC1)C1CC(=O)N(CCc2ccccc2)C1` (stereo unspecified), for which the “activity, negative = inhibition” value was -20.8%.

For `CC[C@H](C)C(=O)O[C@H]1CCC=C2C=C[C@H](C)[C@H](CC[C@@H]3C[C@H](O)CC(=O)O3)[C@H]21`, the AC50 was 12.6 µM (active).

With `CC(C)(C=O)Cc1cc(C(C)(C)C)c(O)c(C(C)(C)C)c1`, the concentration at half-maximal activity (AC50) is 12.6 µM (active).

In the case of `O=C(c1cc(C(F)(F)F)cc(C(F)(F)F)c1)N1CCC2(CC1)CCN(c1ncccn1)CC2`, the “activity, negative = inhibition” value was -9.89%.

For the compound `CSc1ccccc1NC(=O)CSCc1ccc(C)cc1`, the activity, negative = inhibition was -20% [at 11.4 µM].

Turning to `COc1ccc(-n2ccnc2SCC(=O)Nc2ccc(OC)cc2OC)cc1`, the AC50 was 3.98 µM (active).

Consider `Cc1cc(C)c2c(N=NN(C)C)[nH]nc2n1`, for which the AC50 result is “inactive”.

As to `COc1ccccc1CNc1ncnc2ccc(-c3ccccc3OC)cc12`, the AC50 was 6.31 µM (active).

Turning to `Cc1cccc2c1OCC/C2=N\NC(=O)COc1ccccc1Cl`, the “activity, negative = inhibition” value was 0.168%.

Turning to `CCN1CCN(C(c2ccccn2)c2c(NC(=O)c3ccccc3)sc(C)c2C)CC1` (stereo unspecified), the AC50 was 8.91 µM (active).

In the case of `C[C@@H](/C=C\c1cccc(Oc2ccc(F)cc2)c1)N(O)C(N)=O`, the half-maximal activity concentration (AC50) was 1 µM (active).

Take `COCCN1C(=O)C(=O)/C(=C(/O)c2cccc(OC)c2)C1c1ccco1` (stereo unspecified): the “activity, negative = inhibition” value is -0.898%.

For `O=c1cc(CSc2nnc(-c3cccnc3)n2-c2ccccc2F)nc2sccn12`, the AC50 was 2.82 µM (active).

Take `O=S(=O)(N/N=C\c1cccn1-c1ccccc1)c1ccc2ccccc2c1`: the half-maximal activity concentration (AC50) was 7.08 µM (active).

For `COc1ccc2[nH]cc(CCNc3ncncc3-c3ccc(N(C)C)cc3)c2c1`, the AC50 was 0.501 µM (active).

Regarding `Cn1cccc1/C=N/NC(=O)c1sc2ccccc2c1Cl`, the AC50 was 8.91 µM (active).

Consider `Cc1nc(NC(=O)c2ccccc2)sc1-c1csc(Nc2ccc(Cl)cc2Cl)n1`, for which the half-maximal activity concentration (AC50) is 11.2 µM (active).

For `CC(C)NC(=O)COC(=O)c1cc(=O)[nH]c2ccccc12`, the activity, negative = inhibition is 1.83% [at 2.29 µM].

`O=S1(=O)OC(c2ccc(O)cc2)(c2ccc(O)cc2)c2ccccc21`: the activity, negative = inhibition is -11.8% [at 11.4 µM].

In the case of `COc1ccc(-n2c(=O)c(C)nc3cnc(Oc4ccccc4)nc32)cc1`, the AC50 was 15.8 µM (active).

For `CC(C)c1nnc(-c2ccc(Cl)cc2)c(N(C)C)n1`, the activity, negative = inhibition was -7.47% [at 2.29 µM].

As to `N#Cc1c(-c2ccc3c(c2)OCO3)ccn2nc(-c3cccc(C(F)(F)F)c3)nc12`, the “activity, negative = inhibition” value was 13.4%.

For `COc1ccc2[nH]cc(CCNc3cc(-c4ccc(C(=O)N(C)C)cc4)ncn3)c2c1`, the half-maximal activity concentration (AC50) was 6.31 µM (active).

With `Cc1ccc(Nc2c([N+](=O)[O-])ccc3c2=NC2(CCCCC2)N=3)cc1`, the concentration at half-maximal activity (AC50) is 7.08 µM (active).

As to `CCOc1ccccc1OCCOc1ccc(F)cc1`, the “activity, negative = inhibition” value was -15%.

Turning to `CN(C)CCNC(=O)C1CCCNC1=O` (stereo unspecified), the “activity, negative = inhibition” value is 25.9%.

For `N#Cc1cccc(NC(=O)N2CC[C@@]3(CCCN(C(=O)c4ccncc4)C3)C2)c1`, the AC50 was 15.8 µM (active).

Take `Cc1noc(C)c1-c1cncnc1NC1CC1`: the AC50 was 7.94 µM (active).

Regarding `CO[C@H]1COC(=O)CCC[C@H](C)[C@@H](OC)COC(=O)C/C=C\[C@@H]1C`, the activity, negative = inhibition is -19.5% [at 11.4 µM].

Take `CN(C)c1ccc(-c2noc(C3CCN(S(=O)(=O)c4cccc(C(=O)O)c4)CC3)n2)cc1`: the “activity, negative = inhibition” value is -21.2%.

For `C=CCn1c(SCC(=O)NC2CCCCC2)nnc1C1CCCCC1`, the concentration at half-maximal activity (AC50) is 8.91 µM (active).

On to `Cc1ccc2nc(SCC(=O)c3ccc4c(c3)OCO4)[nH]c2c1`, for which the half-maximal activity concentration (AC50) was 2.24 µM (active).
